Experimental data reported in the antibiotic and cytotoxicity screens of Wong et al. (2023).
The whole screen tested about 39,000 compounds, of which about 1,500 (3.8%) were called active. The sample as a whole holds a higher share of actives than the screen did.

The compounds below were run on HSkMC (human skeletal muscle cells) (assay: cytotoxicity call (relative viability < 0.9)). Conditions: 10 µM.

Compound	cytotoxicity call
COc1ccc(NC(=O)N(C)C[C@H]2OCCCC[C@H](C)Oc3ccc(NC(=O)c4ccncc4)cc3C(=O)N([C@H](C)CO)C[C@@H]2C)cc1	inactive
C[C@@H]1CN([C@H](C)CO)C(=O)Cc2cc(NC(=O)Nc3ccc(F)cc3)ccc2O[C@H]1CN(C)Cc1ccc(C(F)(F)F)cc1	active
C[C@H](CO)N1C[C@H](C)[C@H](CN(C)S(=O)(=O)c2cn(C)cn2)Oc2ccc(NC(=O)CCCN(C)C)cc2C1=O	inactive
CCCC#Cc1cnc2c(c1)C(=O)N([C@H](C)CO)C[C@@H](C)[C@H](CN(C)S(=O)(=O)c1cccc(OC)c1)O2	inactive
C[C@@H]1CCCCO[C@H](CN(C)Cc2ccc(C(=O)O)cc2)[C@H](C)CN([C@@H](C)CO)C(=O)c2cc(NC(=O)Cc3ccccc3)ccc2O1	inactive
COCC(=O)Nc1ccc2c(c1)C(=O)N(C)[C@@H]1CC[C@@H](CC(=O)NCc3ccc(OC)cc3)O[C@@H]1CO2	inactive
C[C@@H]1CN([C@H](C)CO)C(=O)c2cc(NC(=O)Nc3ccc(F)cc3)ccc2O[C@H]1CN(C)CC1CCCCC1	inactive
C[C@@H]1CCCCO[C@H](CN(C)Cc2ccccc2)[C@H](C)CN([C@@H](C)CO)C(=O)c2cc(NC(=O)c3ccccc3)ccc2O1	inactive
C=c1[nH]/c(=C\c2ccc(F)cc2)c(=O)o1	inactive
CN(C)CCCNC(=O)C[C@H]1CC[C@H]2[C@@H](COC[C@@H](O)CN2S(=O)(=O)c2ccc(Cl)cc2)O1	inactive
COc1ccc(NC(=O)N(C)C[C@@H]2OCCCC[C@H](C)Oc3ccc(NC(=O)NC4CCCCC4)cc3C(=O)N([C@H](C)CO)C[C@@H]2C)cc1	inactive
C[C@@H]1CN([C@H](C)CO)C(=O)Cc2cc(NC(=O)Nc3ccc4c(c3)OCO4)ccc2O[C@H]1CN(C)Cc1ccc(C(F)(F)F)cc1	active
CO[C@H]1CN(C)C(=O)c2ccc(NC(=O)Nc3ccc(Cl)cc3)cc2OC[C@@H](C)N(C(=O)Nc2c(C)noc2C)C[C@H]1C	inactive
C[C@@H]1CN([C@H](C)CO)C(=O)c2cc(NC(=O)Nc3ccc(C(F)(F)F)cc3)ccc2O[C@@H]1CN(C)Cc1ccc(Cl)c(Cl)c1	active
O=C1[C@@H]2[C@@H](C(=O)N1CCO)[C@@H]1C=C[C@@H]2C1	inactive
COc1ccc2c3c([nH]c2c1)[C@H](CO)N(Cc1ccc(cc1)Cl)C[C@]13CCN(CCc2ccccc2)CC1	inactive
CC(C)NC(=O)Nc1ccc2c(c1)CC(=O)N([C@@H](C)CO)C[C@H](C)[C@H](CN(C)Cc1ccc(-c3ccccc3)cc1)O2	inactive
C[C@H](CO)N1C[C@H](C)[C@H](CN(C)C(=O)Cc2ccccc2)OCCCC[C@H](C)Oc2ccc(NC(=O)Nc3ccc(C(F)(F)F)cc3)cc2C1=O	inactive
Cc1noc(C)c1S(=O)(=O)Nc1ccc2c(c1)CC(=O)N([C@@H](C)CO)C[C@H](C)[C@H](CN(C)Cc1ccc(-c3ccccc3)cc1)O2	inactive
C[C@@H]1CCCCO[C@H](CN(C)C(=O)Nc2cccc3ccccc23)[C@H](C)CN([C@@H](C)CO)C(=O)c2cc(NS(=O)(=O)c3ccc(F)cc3)ccc2O1	inactive
C[C@@H]1CN([C@H](C)CO)C(=O)c2c(c3ccccc3n2C)-c2ccccc2CO[C@H]1CN(C)Cc1ccccc1C(F)(F)F	active
C=CCC[C@H](Cc1ccc(F)cc1)C(=O)O[C@@H](CNC(=O)[C@H](CC=C)CC(=O)N(CCO)Cc1ccccc1)c1ccccc1	inactive
C=C1C=[N+]([O-])N(c2ccc(C(=O)O)cc2)N1	inactive

Compound	cytotoxicity call
CC(C)NC(=O)N(C)C[C@@H]1Oc2ccc(NS(=O)(=O)c3cccs3)cc2C(=O)N([C@@H](C)CO)C[C@H]1C	inactive
COc1ccccc1-c1cccc(-c2nc(C(=O)Nc3nccs3)cc3c2[C@H](CCO)N(C(=O)CC2CC2)C3)c1	inactive
COc1cccc(CNC(=O)c2cc3c(c(-c4cccc(-c5ccc(C#N)cc5)c4)n2)[C@H](CCO)N([S@@](=O)C(C)(C)C)C3)c1	inactive
CCCCCCc1ccc(O)cc1O [listing 1 of 2 here]	active
C[C@@H]1CN([C@@H](C)CO)C(=O)c2cc(NC(=O)C3CC3)ccc2O[C@H]1CN(C)S(=O)(=O)c1ccccc1	inactive
CCCCCCc1ccc(O)cc1O [listing 2 of 2 here]	active
C[C@@H]1CN([C@H](C)CO)C(=O)Cc2cc(NC(=O)Cc3ccccc3)ccc2O[C@@H]1CN(C)Cc1ccc(C(F)(F)F)cc1	inactive
O=C(O)C1(c2cccs2)CCCC1	inactive
C[C@@H]1CN([C@H](C)CN(C)C)C(=O)c2cc(NC(=O)Cc3cn(C)c4ccccc34)ccc2O[C@H]1CN(C)S(=O)(=O)c1ccc(Cl)cc1	active
C[C@@H]1CN([C@H](C)CO)C(=O)c2cccc(NC(=O)Nc3ccc(C(F)(F)F)cc3)c2O[C@@H]1CN(C)C(=O)Nc1ccc2c(c1)OCO2	inactive
C[C@H]1CN([C@@H](C)CO)S(=O)(=O)c2ccc(/C=C/c3ccccc3)cc2O[C@@H]1CN(C)C(=O)Nc1cc(F)ccc1F	inactive
Cc1ccc(S(=O)(=O)Nc2ccc3c(c2)C(=O)N([C@H](C)CO)C[C@H](C)[C@@H](CN(C)Cc2ccc(Cl)c(Cl)c2)OCCCC[C@H](C)O3)cc1	inactive
C=CCC1C=C(C)CC(C)CC(OC)C2OC(O)(C(=O)C(=O)N3CCCCC3C(=O)OC(C(C)=CC3CCC(O)C(OC)C3)C(C)C(O)CC1=O)C(C)CC2OC (centres undefined)	inactive
C[C@H](CO)N1C[C@H](C)[C@@H](CN(C)CC2CCCCC2)Oc2ccc(NC(=O)Nc3ccc(C(F)(F)F)cc3)cc2C1=O	inactive
C[C@@H]1CCCCO[C@H](CN(C)Cc2ccc(C(=O)O)cc2)[C@H](C)CN([C@@H](C)CO)C(=O)c2cc(NS(=O)(=O)c3ccc(F)cc3)ccc2O1	inactive
C[C@@H]1CN([C@H](C)CO)C(=O)c2c(c3ccccc3n2C)-c2ccccc2CO[C@H]1CN(C)Cc1ccc(C(F)(F)F)cc1	active
COc1ccc(CN(C)C[C@@H]2Oc3c(NC(=O)Nc4ccc(C(F)(F)F)cc4)cccc3C(=O)N([C@H](C)CO)C[C@H]2C)cc1	active
Cc1ccc(-c2ccc3c(c2)O[C@@H](CN(C)C(=O)Nc2ccc(C(F)(F)F)cc2)[C@H](C)CN([C@H](C)CO)S3(=O)=O)cc1	active
O=C(O)CCN1CCCCCC1=O	inactive
O=C(C[C@H]1CC[C@H]2[C@@H](COC[C@H](O)CN2C(=O)c2ccccc2)O1)N1CCOCC1	inactive
C[C@H](CO)N1C[C@H](C)[C@@H](CN(C)C(=O)Nc2ccc3c(c2)OCO3)Oc2ccc(NC(=O)CCN3CCOCC3)cc2C1=O	inactive
C[C@H]1CN([C@@H](C)CO)C(=O)CCCn2nncc2CO[C@H]1CN(C)S(=O)(=O)c1ccc(Cl)cc1	inactive
CCCCCCCCCCCCCCCCCCCC(=O)N[C@H]1CC[C@@]2(C)[C@@H](C1)C[C@@H](O)[C@@H]1[C@@H]2C[C@H](O)[C@]2(C)[C@@H]([C@H](C)CCC(=O)O)CC[C@@H]12	active

Compound	cytotoxicity call
C[C@H](CO)N1C[C@H](C)[C@H](CN(C)Cc2ccc(C(F)(F)F)cc2)Oc2c(NC(=O)Nc3ccc4c(c3)OCO4)cccc2C1=O	inactive
CN1CCN(C(=O)C[C@@H]2CC[C@@H]3[C@H](COC[C@H](O)CN3C(=O)C3CCCC3)O2)CC1	inactive
C[C@H]1CN([C@@H](C)CO)C(=O)c2cccc(NS(=O)(=O)c3cn(C)cn3)c2O[C@H]1CN(C)S(=O)(=O)c1cccs1	inactive
O=C(C[C@H]1C[C@H]2c3cc(NC(=O)NC4CCCC4)ccc3O[C@H]2[C@H](CO)O1)NCc1ccc(-c2ccccc2)cc1	inactive
COc1ccc(S(=O)(=O)Nc2ccc3c(c2)CC(=O)N([C@H](C)CO)C[C@@H](C)[C@H](CN(C)C(=O)Nc2c(C)noc2C)O3)cc1	inactive
CCN1CCN(C2=C(NS(=O)(=O)c3ccc(Br)cc3)C(=O)c3ccccc3C2=O)CC1	inactive
O=S1(=O)CCC(O)CC1	inactive
C[C@H]1CN([C@@H](C)CO)C(=O)c2cccc(NS(=O)(=O)c3ccc(F)cc3)c2O[C@@H]1CN(C)C(=O)Nc1cccc2ccccc12	inactive
COCC#Cc1ccc2c(c1)O[C@@H](CN(C)S(=O)(=O)c1ccc(F)cc1)[C@@H](C)CN([C@H](C)CO)S2(=O)=O	inactive
COc1ccc(S(=O)(=O)Nc2ccc3c(c2)C(=O)N([C@@H](C)CO)C[C@H](C)[C@@H](CN(C)C(=O)Nc2c(C)noc2C)O3)cc1	inactive
COc1ccc(NC(=O)Nc2ccc3c(c2)C(=O)N([C@@H](C)CO)C[C@H](C)[C@H](CN(C)Cc2ccc(Cl)c(Cl)c2)O3)cc1	active
Cc1ccc(S(=O)(=O)N(C)C[C@H]2OCCCC[C@@H](C)Oc3ccc(NC(=O)Nc4ccc(F)cc4)cc3C(=O)N([C@@H](C)CO)C[C@@H]2C)cc1	active
Cc1noc(C)c1S(=O)(=O)Nc1ccc2c(c1)C(=O)N([C@H](C)CO)C[C@@H](C)[C@@H](CN(C)Cc1ccc(Oc3ccccc3)cc1)O2	inactive
O=C1CCCNc2ccc(Cl)cc21	inactive
COc1ccc(S(=O)(=O)Nc2ccc3c(c2)C(=O)N([C@@H](C)CO)C[C@H](C)[C@@H](CN(C)Cc2ccc(C(F)(F)F)cc2)OCCCC[C@H](C)O3)cc1	inactive
C[C@@H]1CCCCO[C@H](CN(C)Cc2ccc(Cl)c(Cl)c2)[C@@H](C)CN([C@@H](C)CO)C(=O)c2cc(NC(=O)Cc3ccccc3)ccc2O1	inactive
C[C@@H]1CN([C@H](C)CO)C(=O)c2cc(NC(=O)Nc3ccccc3)ccc2O[C@H]1CN(C)Cc1ccc(Oc2ccccc2)cc1	inactive
CC1(C(=O)O)CCC2(C)CCC3(C)C(=CC(=O)C4C5(C)CCC(O)C(C)(C)C5CCC43C)C2C1 (centres undefined)	inactive
CC(C)NC(=O)N(C)C[C@@H]1Oc2ccc(NC(=O)Nc3ccc4c(c3)OCO4)cc2C(=O)N([C@@H](C)CO)C[C@H]1C	inactive
CC1CCC2(OC1)OC1CC3C4CC=C5CC(O)CCC5(C)C4CCC3(C)C1C2C (centres undefined)	inactive
COc1ccc2c3c([nH]c2c1)[C@H](CO)N(C[C@]13CCN(CCc2ccccc2)CC1)C(=O)CN1CCOCC1	inactive
Cc1ccc(S(=O)(=O)N(C)C[C@@H]2Oc3ccc(NS(=O)(=O)c4cn(C)cn4)cc3C(=O)N([C@@H](C)CO)C[C@@H]2C)cc1	inactive
COc1cccc(C#Cc2cnc3c(c2)C(=O)N([C@H](C)CO)C[C@@H](C)[C@H](CN(C)C(=O)C2CCOCC2)O3)c1	inactive
